According to PubChem BioAssay (NCI):
This is part of a sample that, as a whole, favours compounds with a hit. Of some 79,000 tested, about 15% had one in any assay. Activity calls are given as the source filed them. Rule as the data show it: active = growth inhibition above about 70%; inactive = the rest.

Tests used:
[1] = NCI Yeast Anticancer Drug Screen. Data for the rad50 strain (AID 155);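 also: 0% = growth of vehicle-only cultures of the same strain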; conditions: S. cerevisiae rad50 strain growth inhibition; at 50.0 µM; hits give high values
How it was run: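 Inhibition values express reduced yeast growth in compound-treated cultures relative to vehicle-treated controls.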

[2] = NCI Yeast Anticancer Drug Screen. Data for the mec2-1 strain (AID 157); conditions: S. cerevisiae mec2-1 strain, at 50.0 µM, hits give high values
How it was run: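 Compounds were applied to mec2-1 yeast cells. Their growth was then compared with that of vehicle-treated cultures to give growth inhibition.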

[3] = NCI Yeast Anticancer Drug Screen. Data for the sgs1 mgt1 strain (AID 161);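 also: 0% = growth of cultures given vehicle only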; conditions: S. cerevisiae sgs1 mgt1 strain, at 50.0 µM, hits give high values
How it was run: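 This yeast growth screen uses a strain with defined DNA-repair lesions; compound-treated growth is compared with vehicle-treated growth.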

[4] = NCI Yeast Anticancer Drug Screen. Data for the cln2 rad14 strain (AID 165);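 also: 0% = growth equal to vehicle treated cultures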; conditions: S. cerevisiae cln2 rad14 strain, at 50.0 µM, hits give high values
How it was run: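 Strain: cln2 rad14 yeast, altered in cell cycle control and DNA damage repair. Read-out: growth inhibition vs vehicle.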

[5] = NCI Yeast Anticancer Drug Screen. Data for the bub3 strain (AID 167); conditions: S. cerevisiae bub3 mutant strain, at 50.0 µM, hits give high values
How it was run: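 Steps: expose the mutant yeast strain to compound; grow alongside vehicle-treated cultures; measure growth; express inhibition against the vehicle cultures.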

[6] = NCI Yeast Anticancer Drug Screen. Data for the mlh1 rad18 strain (AID 175); conditions: S. cerevisiae mlh1 rad18 strain growth inhibition; at 50.0 µM; hits give high values
How it was run: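 A repair-deficient yeast strain is exposed to test compound, and growth is scored relative to vehicle-treated controls.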

Measured: growth inhibition

CCOC(=O)/C=C(\N=P(c1ccccc1)(c1ccccc1)c1ccccc1)C(F)(F)C(F)(F)C(F)(F)C(F)(F)C(F)(F)F
inactive: [1] 19.4% | [2] 4% | [3] 32.4% | [4] 18.4% | [5] 20.2% | [6] 45.2%

CN(C)C(=O)C1C2CCC(C3CC32)C1C(=O)N(C)C (stereo not given)
inactive: [1] 22.9% | [2] 11.8% | [3] 37.2% | [4] 24.4% | [5] 24.6% | [6] 23.4%

CCOC(=O)c1ccc(OC(=O)Nc2ccccc2)cc1
inactive: [1] -2.2% | [2] 6% | [3] 1.15% | [4] -12.4% | [5] -2.8% | [6] -28.1%

O=C(CC(O)(C(F)(F)F)C(F)(F)F)c1cccc(S(=O)(=O)N2CCOCC2)c1
inactive: [1] 7.05% | [2] 5.9% | [3] 8.5% | [4] 8.05% | [5] 0.6% | [6] 22.8%

C=CCN=C(N)SCCN(CCSC(N)=NCC=C)C(N)=O
inactive: [1] 36.1% | [2] 10.7% | [3] 36.2% | [4] 34.2% | [5] 4.05% | [6] 13.1%

COc1cc(C=O)ccc1OC(=O)Nc1cccc(C(C)=O)c1
inactive: [1] 4.7% | [2] 23.6% | [3] 15.9% | [4] 7.65% | [5] 18.9% | [6] -18.6%

CCOc1ccc(NC(=O)C(=O)CC(=O)c2sc(NNC(C)=O)nc2C)cc1
inactive: [1] -21.1% | [2] 2.95% | [3] 17.5% | [4] 14.4% | [5] 5.4% | [6] -8%

O=c1c2cnccc2cc2n1CCc1c-2[nH]c2ccccc12
active: [1] 88.4% | [2] 89.3% | [3] 88.8% | [4] 90.2% | [6] 86.4%
inactive: [5] 69.8%

Cc1[nH]c2ccccc2c1C(CC(=O)O)c1ccccc1 (stereo not given)
inactive: [1] 13.6% | [2] -1.4% | [3] -12.8% | [4] -4.85% | [5] -4.55% | [6] -4.4%

CCOC(=O)c1cn2ccccc2c1C(=O)OCC
inactive: [1] 3.5% | [2] -3.1% | [3] -7.45% | [4] -23.2% | [5] -4.1% | [6] -14.8%

O=C(C[n+]1ccccc1)N/N=C(/CCC(=O)N(Cc1ccccc1)Cc1ccccc1)CC(=O)c1ccccc1
inactive: [1] -21.1% | [2] -21.8% | [3] -38% | [4] 0.85% | [5] -26.6% | [6] -21.8%

COc1ccc(C(=O)CCN(C)C)cc1
inactive: [1] 15.6% | [2] -5.85% | [3] -7.65% | [4] -11.3% | [5] -7.5% | [6] -4.6%

CC(C)CCN(CCCNc1c2c(nc3ccc(Cl)cc13)CCCC2)CCC(C)C
inactive: [1] -1.65% | [2] -9.4% | [3] -7.55% | [4] -34.4% | [5] -1.25% | [6] 4.95%

CCN(CC)c1ccc(/C=C2\CCc3ccc([N+](=O)[O-])cc3C2=O)cc1
inactive: [1] 1.95% | [2] -14.7% | [3] 6.2% | [4] -3.75% | [5] 3.8% | [6] -7.95%

Cc1ccc(C)c(NC(=O)Nc2ccc(Nc3ccccc3)cc2)c1
inactive: [1] -6.3% | [2] 12.8% | [3] 15.8% | [4] -18.4% | [5] 17.1% | [6] 33%

O=c1c2n(c(=O)c3n1CCC=3)CCC=2
inactive: [1] -2.5% | [2] -13.5% | [3] -0.6% | [4] -25.1% | [5] -6.85% | [6] 9.35%

CNCCC(=O)C1CCC(OC)CC1 (stereo not given)
inactive: [1] 26.2% | [2] -3% | [3] 2.1% | [4] -49.5% | [5] 5.45% | [6] -8.45%

N#C/C(=C/c1ccc[nH]1)C(=O)O
inactive: [1] -11.6% | [2] -10.2% | [3] -6.9% | [4] -1% | [5] -5.05% | [6] -25.9%

CC(C/C=C(/C=O)C(C)CC(C)(C)C)CC(C)(C)C (stereo not given)
inactive: [1] 43.9% | [2] 20.2% | [3] 36.3% | [4] -24.1% | [5] 4.85% | [6] 61.8%

O=C(N/N=C\c1ccc(Cl)cc1Cl)c1ccc(F)cc1
inactive: [1] -10.5% | [2] -10.8% | [3] -7.75% | [4] 0.3% | [5] -1.15% | [6] -4.1%

CC1=NN(C(=O)c2cccnc2)C(=O)C1N=Nc1ccc(S(=O)(=O)Nc2ccccn2)cc1 (stereo not given)
inactive: [1] 25.6% | [2] -8.75% | [3] 4.75% | [4] 11.4% | [5] -1.6% | [6] 1.8%

N#CCC(=O)N/N=C(\C#N)c1ccccc1
inactive: [1] 8.65% | [2] 1.95% | [3] 0.55% | [4] -51.9% | [5] -18.1% | [6] 0.75%

CC1CCN(C(c2ccccc2)c2ccc3ccccc3c2O)CC1 (stereo not given)
inactive: [1] 51.8% | [2] 42.2% | [3] 55.4% | [4] -6.8% | [5] 33.6%
active: [6] 75%

CC1OC(OCC2COC(O)(Oc3c(-c4ccc(O)c(O)c4)oc4cc(O)cc(O)c4c3=O)C(O)C2O)C(O)C(O)C1O (stereo not given)
inactive: [1] 20.1% | [2] -29.4% | [3] -15.8% | [4] 0.6% | [5] 8.05% | [6] 13.9%

COc1ccc(C(=O)/C=C/c2ccc(OCC(=N)N)cc2)cc1
inactive: [1] -31.1% | [2] -38.6% | [3] -18.8% | [4] -27.4% | [5] -15.8% | [6] -23.6%

CCOC(=N)c1cn(C2OC(CO)C(O)C2O)c2nc[nH]c(=O)c12 (stereo not given)
inactive: [1] 3.35% | [2] -5.25% | [3] 11.2% | [4] 23.4% | [5] 16.2% | [6] 0.4%

CCOC(=O)C(=[N+]=[N-])C(O)C1OC(c2ccccc2)OCC1O (stereo not given)
inactive: [1] 12.8% | [2] 18.1% | [3] 18.9% | [4] 22.1% | [5] 9.15% | [6] 24.7%

NC(CO)C(=O)NCCS(=O)(=O)O (stereo not given)
inactive: [1] -10.7% | [2] 9.6% | [3] -3.7% | [4] 22.1% | [5] -7.05% | [6] -6.95%

[O-]c1on[n+](-c2ccccc2)c1CN1CCOCC1
inactive: [1] -8.2% | [2] -8.35% | [3] -9.9% | [4] -45% | [5] 8.1% | [6] -3.05%

CC#Cc1c(O)c2c(c(O)c1C#CC)C(=O)c1ccccc1C2=O
inactive: [1] -1.3% | [2] -30% | [3] -25.4% | [4] -8.95% | [5] -3% | [6] -29.8%

CC1CC(C#N)=C2NCCCCN2C1=O (stereo not given)
inactive: [1] -21.6% | [2] -44.8% | [3] -2.25% | [4] 3.65% | [5] -7.9% | [6] -14.3%

COc1ccc(/C=C2\Oc3cc(OC(C)=O)ccc3C2=O)cc1
inactive: [1] -66.9% | [2] -44.6% | [3] -15.2% | [4] 12.2% | [5] -14.6% | [6] -21.8%

NC(=O)C1(C(N)=O)CC1
inactive: [1] 11.4% | [2] 4.55% | [3] -14.5% | [4] -0.05% | [5] -3.75% | [6] 5.1%

Cc1ccc(S(=O)(=O)CCS(C)(=O)=O)cc1
inactive: [1] -0.5% | [2] 2.2% | [3] 13.2% | [4] 21.8% | [5] -13.7% | [6] -11.2%

CC(C)OC(=O)C(C)(OC(=O)c1ccccc1)c1ccccc1 (stereo not given)
inactive: [1] 5.35% | [2] -14.8% | [3] 4.35% | [4] -13.1% | [5] 19.1% | [6] 14.3%

CC(C)(C)c1cc(/C=C/c2cc(/C=C/c3cc(C(C)(C)C)c(O)c(C(C)(C)C)c3)c([N+](=O)[O-])cc2[N+](=O)[O-])cc(C(C)(C)C)c1O
inactive: [1] 20.2% | [2] -0.15% | [3] 1.85% | [4] -45.7% | [5] 3.65% | [6] 5.8%

COc1cc(CC2c3cc(OC)c(OC)cc3CCN2C)c(Oc2cc3c(cc2OC)-c2c(OC)c(OC)c(OC)c4c2C(C3)N(C)CC4)cc1OC (stereo not given)
inactive: [1] 9.7% | [2] -0.95% | [3] -7.05% | [4] 13.8% | [5] 0.3% | [6] 1.2%

CC12CC(C/C1=N/O)C(C)(C)C2 (stereo not given)
inactive: [1] -4.3% | [2] 16.4% | [3] 1.55% | [4] 15.7% | [5] -7.65% | [6] 9.6%

CC(Oc1ccccc1-c1ccccc1)C(=O)N(C)C (stereo not given)
inactive: [1] -15.2% | [2] -0.2% | [3] 1.45% | [4] 0.75% | [5] -20.6% | [6] -45.6%

C/C(CC(=O)Nc1cc(Cl)c(Cl)cc1Cl)=N\NC(N)=O
inactive: [1] 28.8% | [2] 11.7% | [3] 1.55% | [4] 24.4% | [5] 30.3% | [6] 19.4%
